# Laboratory results published in PubChem BioAssay AID932 (The Scripps Research Institute Molecular Screening Center, 2007).
# Out of some 200,000 compounds screened, about 5,100 (2.5%) were called active.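 Rule for the calls: active = activation above the screen-wide mean activation plus 3 SD (cut at about 130% in these data); inactive = the rest.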 For the sample, actives were picked, then their nearest neighbours and some compounds at random.
# Assay: potentiators of IFN-gamma driven STAT1 reporter – cell-based, HTS, luciferase reporter, primary screen (AID 932);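 note: raw ratio to IFN-gamma control signal so 100% means no change and 0% no light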
# Conditions: NIH 3T3 STAT1-luciferase reporter, luminescence, at 5.5 µM, hits give high values, 100% = IFN-gamma alone, no compound
row,Compound,activation (% of control)
1,CCOC(=O)C1CN(C)CCC1=O (stereo not given),96.3% (inactive)
2,CC(C)(C)c1ccc(OC(=O)N2CCCCC2)cc1,146% (active)
3,CN1CCN(C(=O)COc2ccc(C(C)(C)C)cc2Br)CC1,97% (inactive)
4,Cc1ccccc1N1C(=O)NC(=O)/C(=C\c2cc(C)n(C)c2C)C1=O,92.7% (inactive)
5,O=C(Nc1cccc(OC(=O)N2CCCCC2)c1)N1CCOCC1,101% (inactive)
